Experimental data as given in PubChem BioAssay (NCI).
The panel holds about 83,000 compounds, 20% with a hit somewhere; the sample as a whole holds those more often.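 Method: cells in 96-well plates; compound added at one concentration; 48 h incubation; percent growth measured; values under 10 scored active.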 Calls of active or inactive are those of the source.

Experiments:
Assay in all cases: NCI-60 one-dose screen, 48 h (100 = growth as untreated, 0 = no growth, -100 = all killed)
Settings in all cases: 10 µM unless noted
[1] = tested on: NCI-H23 lung
[2] = tested on: NCI-H226 lung
[3] = tested on: NCI-H322M lung
[4] = tested on: HOP-62 NSCLC
[5] = tested on: NCI-H460 lung
[6] = tested on: HOP-92 NSCLC
[7] = tested on: NCI-H522 lung
[8] = tested on: A549/ATCC NSCLC
[9] = tested on: 786-0 renal
[10] = tested on: COLO 205 colon
[11] = tested on: DU-145 prostate
[12] = tested on: K-562 leukemia
[13] = tested on: MALME-3M melanoma
[14] = tested on: MDA-MB-231 breast
[15] = tested on: RXF 393 renal
[16] = tested on: SF-268 CNS
[17] = tested on: SF-295 CNS
[18] = tested on: SF-539 CNS
[19] = tested on: UACC-257 melanoma
[20] = tested on: M14 melanoma

Structure (SMILES) | growth [1] | growth [2] | growth [3] | growth [4] | growth [5] | growth [6] | growth [7] | growth [8] | growth [9] | growth [10] | growth [11] | growth [12] | growth [13] | growth [14] | growth [15] | growth [16] | growth [17] | growth [18] | growth [19] | growth [20]
NCCNc1nc(-c2ccccc2)nc2nc(-c3ccccc3)oc12 | 90.6% (inactive) | 86.1% (inactive) | 104% (inactive) | 85.6% (inactive) | 98.4% (inactive) | 55.1% (inactive) | 105% (inactive) | 93.6% (inactive) | 81% (inactive) | 87.4% (inactive) | 98.2% (inactive) | 24.2% (inactive) | 102% (inactive) | 92.8% (inactive) | 85.9% (inactive) | 73.3% (inactive) | 101% (inactive) | 90.4% (inactive) | 111% (inactive) | 97.8% (inactive)
COc1ccc(C2=NN(c3nc(-c4ccc(OC)cc4)c(C#N)c(=O)n3C)C(=O)CC2)cc1 | 99.8% (inactive) | 86.1% (inactive) | 91.9% (inactive) | 105% (inactive) | 103% (inactive) | 77.9% (inactive) | 94.1% (inactive) | 104% (inactive) | 109% (inactive) | 109% (inactive) | 115% (inactive) | 101% (inactive) | 81.6% (inactive) | 83.5% (inactive) | 97.5% (inactive) | 100% (inactive) | 93.6% (inactive) | 93.6% (inactive) |  | 95.4% (inactive)
CN(C)CCCC1(c2ccc(F)cc2)OCc2cc(-c3ccc(C(F)(F)F)nc3)ccc21 (stereo not given) | 80.6% (inactive) | 90.6% (inactive) | 84.7% (inactive) | 83.3% (inactive) | 72.9% (inactive) | 51.1% (inactive) | 74.7% (inactive) | 71.4% (inactive) | 72.7% (inactive) | 60.7% (inactive) | 83.6% (inactive) | 13.5% (inactive) | 34.9% (inactive) | 72.6% (inactive) | 45.1% (inactive) | 73.7% (inactive) | 81.2% (inactive) | 80.8% (inactive) | -31.8% (active) | 13.8% (inactive)
CC1(C)c2ccccc2C(=O)C1(Br)Cc1ccccc1 (stereo not given) | 74.1% (inactive) | 94.1% (inactive) | 95.5% (inactive) | 95% (inactive) | 96.8% (inactive) | 83% (inactive) | 83.1% (inactive) | 94.6% (inactive) | 81.7% (inactive) | 97.9% (inactive) | 92.5% (inactive) | 42.7% (inactive) | 121% (inactive) | 105% (inactive) | 83.5% (inactive) | 89.6% (inactive) | 85.7% (inactive) | 89.9% (inactive) | 99.4% (inactive) | 89.1% (inactive)
NC(N)=N/N=C/c1ccc(-c2ccc(-c3ccc(Cl)cn3)s2)cc1 | 101% (inactive) | 88.6% (inactive) | 96.7% (inactive) | 93.8% (inactive) | 88.1% (inactive) | 58.3% (inactive) | 97.6% (inactive) | 71.4% (inactive) | 63.8% (inactive) | 28.7% (inactive) | 94.4% (inactive) | 1.08% (active) | 101% (inactive) | 76.8% (inactive) | 59.2% (inactive) | 88.2% (inactive) | 102% (inactive) | 85.9% (inactive) | 109% (inactive) | 94.7% (inactive)
Cc1ccccc1-c1nc(C(Cl)Cl)nc2cc(-c3ccccc3)nn12 | 50.4% (inactive) | 75.3% (inactive) | 86.3% (inactive) | 54.9% (inactive) | 81.5% (inactive) | 45.8% (inactive) | 82.8% (inactive) | 25.1% (inactive) | 93.7% (inactive) | 41.7% (inactive) | 57.8% (inactive) | 52.2% (inactive) | 86.2% (inactive) | 44.9% (inactive) | 3.45% (active) | 88.1% (inactive) | 81.6% (inactive) | 76.3% (inactive) | 107% (inactive) | 94% (inactive)
Cc1ccc(NC2CC(=O)N(c3c(C)cc(C)cc3C)C2=O)c(C)c1 (stereo not given) | 108% (inactive) | 109% (inactive) | 101% (inactive) | 110% (inactive) | 108% (inactive) | 94.5% (inactive) | 98.6% (inactive) | 102% (inactive) | 105% (inactive) | 123% (inactive) | 105% (inactive) | 98.2% (inactive) | 97.7% (inactive) | 103% (inactive) | 124% (inactive) | 101% (inactive) | 111% (inactive) | 102% (inactive) | 99.6% (inactive) | 107% (inactive)
Cc1ccc2oc(=O)cc(-c3sc(N4CCCCC4)nc3-c3ccccc3)c2c1 | 90.9% (inactive) | 90.4% (inactive) | 81.8% (inactive) | 89.7% (inactive) | 91.1% (inactive) | 92.1% (inactive) | 89% (inactive) | 99.6% (inactive) | 99.8% (inactive) | 97.3% (inactive) | 98.5% (inactive) | 97.8% (inactive) | 86% (inactive) | 88.1% (inactive) | 101% (inactive) | 87.9% (inactive) | 102% (inactive) | 94.7% (inactive) | 105% (inactive) | 97.3% (inactive)
Cc1ccc(N(CC(=O)Nc2ccc(S(=O)(=O)N3CCC(N4CCCC4)CC3)cc2)S(=O)(=O)c2ccc(Cl)cc2)cc1 | 77.6% (inactive) | 64.7% (inactive) | 22.5% (inactive) | 67.6% (inactive) | -58.5% (active) | 50.9% (inactive) | 44.2% (inactive) | 20.2% (inactive) | -70.5% (active) | -60.5% (active) | 9.76% (active) | -44.9% (active) | -81.2% (active) | -42.9% (active) | -70.8% (active) | 34.8% (inactive) | -64.5% (active) | -89.7% (active) |  | -68.8% (active)
CCc1ccccc1NC(=O)c1sc2nc3c(cc2c1N)CCCC3 | 52.7% (inactive) | 73.4% (inactive) | 74.9% (inactive) | 35.6% (inactive) | 20.6% (inactive) | 37.1% (inactive) | 15% (inactive) | 36.7% (inactive) | 44.1% (inactive) | 36% (inactive) | 51.7% (inactive) | 12.1% (inactive) | 55.7% (inactive) | 51.3% (inactive) | 49.8% (inactive) | 49.2% (inactive) | 29.6% (inactive) | 13.9% (inactive) |  | 24.1% (inactive)
C=C1C(=O)O[C@H]2[C@H]1CC/C(Cn1cc(-c3ccc(F)cc3)nn1)=C\CC[C@@]1(C)O[C@@H]21 | 5.71% (active) | -31.3% (active) | 80.6% (inactive) | 44.4% (inactive) | 77.4% (inactive) | -67.7% (active) | -80.4% (active) | 60.2% (inactive) | -71.5% (active) | -84.4% (active) | -71.3% (active) | -20.3% (active) | -58.1% (active) | -46.2% (active) | -68.1% (active) | 5.29% (active) | 86.4% (inactive) | -34.6% (active) |  | -40.3% (active)
O=S(=O)(NCCCNc1cc(-c2cn(-c3ccccc3)nc2-c2cccc(O)c2)ccn1)c1ccc(F)cc1 | 44.4% (inactive) | 54.1% (inactive) | 51.2% (inactive) | 53.8% (inactive) | 24.9% (inactive) | 57.7% (inactive) | 37.6% (inactive) | 38.8% (inactive) | -4.8% (active) | -66.1% (active) | 59.5% (inactive) | 3% (active) | 35.9% (inactive) | -0.971% (active) | 39.7% (inactive) | 44.5% (inactive) | 5.71% (active) | 38.8% (inactive) |  | 26.6% (inactive)
COc1cccc(-c2nn(-c3ccccc3)cc2-c2ccnc(NCCCNS(=O)(=O)c3cccc(F)c3)c2)c1 | 30.2% (inactive) | 21.7% (inactive) | 53.9% (inactive) | 54.1% (inactive) | 24.5% (inactive) | 6.39% (active) | 9.36% (active) | 27.4% (inactive) | 31.6% (inactive) | 11.9% (inactive) | 53.6% (inactive) | 6.28% (active) | 35.1% (inactive) | 5.9% (active) | 15.8% (inactive) | 46.8% (inactive) | 7.99% (active) | 51.9% (inactive) |  | 21% (inactive)
O=S(=O)(NCCNc1cc(-c2cn(-c3ccccc3)nc2-c2cccc(O)c2)ccn1)c1ccc(C(F)(F)F)cc1 | 41.8% (inactive) | 57.8% (inactive) | 75.3% (inactive) | -60% (active) | 42.3% (inactive) | 38.4% (inactive) | 55.7% (inactive) | 41.6% (inactive) | 35.8% (inactive) | -21.4% (active) | 71.8% (inactive) | 7.03% (active) | 60.2% (inactive) | 5.29% (active) | 40.5% (inactive) | 50% (inactive) | 38.6% (inactive) | 60.1% (inactive) |  | 32.1% (inactive)
COc1ccc(O)c(-c2cc(-c3ccc(Cl)cc3)c(C#N)c(=O)[nH]2)c1 | 69.6% (inactive) | 89.1% (inactive) | 101% (inactive) | 64% (inactive) | 69.3% (inactive) | 36% (inactive) | 36.8% (inactive) | 86.7% (inactive) | 68.3% (inactive) | 95.2% (inactive) | 102% (inactive) | 23.5% (inactive) | 105% (inactive) | 61.2% (inactive) | 84.5% (inactive) | 85.2% (inactive) | 61.5% (inactive) | 52.4% (inactive) |  | 49.9% (inactive)
COC(=O)[C@]12CC[C@@H](C)[C@H](C)[C@@H]1C1=CC[C@@H]3[C@@]4(C)C[C@@H](OC(C)=O)[C@H](O)[C@@](C)(COC(C)=O)[C@@H]4[C@H](O)C[C@@]3(C)[C@]1(C)CC2 | -83.3% (active) | -57.8% (active) | -92.6% (active) | -84% (active) | -86.9% (active) | -67.4% (active) | -81.6% (active) | -86.2% (active) | -81.9% (active) | -81.3% (active) | -91.9% (active) | -10.7% (active) | -70.5% (active) | -68% (active) | -79.2% (active) | -71.9% (active) | -91.8% (active) | -85.1% (active) |  | -73.3% (active)
N#Cc1cnc2cc(OC[C@@H](O)CO)c(NC(=O)C3CCCC3)cc2c1Nc1ccc(OCc2cccc(F)c2)c(Cl)c1 | 13.6% (inactive) | 38.5% (inactive) | 35.7% (inactive) | -51.9% (active) | 0.536% (active) | -37.2% (active) | -58.5% (active) | 47.9% (inactive) | 43.6% (inactive) | 49.6% (inactive) | -90.8% (active) | 0.239% (active) | -48.8% (active) | -58.5% (active) | -62.6% (active) | 23.1% (inactive) | 1.06% (active) | -32.5% (active) |  | -53% (active)
